# The list is not random: actives were taken first. Their share in the collection is about 3.5%.
# FBW7 act: activators of human E3 ligase FBW7; AlphaScreen FBW7–phospho-cyclin E peptide binding, activator screen; actives 0.13% (n = 650,000); Q969H0; AID 1259310; normalized activity (activation), % at 26.1 µM; in the data active = normalized activity above about 1.9%;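 also: purified mutant Fbw7 with reduced substrate affinity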
# GPR151 activ: human GPR151 activation. Q8TDV0. activation, % at 11.2 µM. actives 1% (n = 650,000). PathHunter beta-arrestin GPR151 cells, luminescence; in the data active = activation above about 4.9%;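 also: 0% = median of compound wells and 100% = cells with positive control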
# Target sequence (Q8TDV0 whole entry, looked up): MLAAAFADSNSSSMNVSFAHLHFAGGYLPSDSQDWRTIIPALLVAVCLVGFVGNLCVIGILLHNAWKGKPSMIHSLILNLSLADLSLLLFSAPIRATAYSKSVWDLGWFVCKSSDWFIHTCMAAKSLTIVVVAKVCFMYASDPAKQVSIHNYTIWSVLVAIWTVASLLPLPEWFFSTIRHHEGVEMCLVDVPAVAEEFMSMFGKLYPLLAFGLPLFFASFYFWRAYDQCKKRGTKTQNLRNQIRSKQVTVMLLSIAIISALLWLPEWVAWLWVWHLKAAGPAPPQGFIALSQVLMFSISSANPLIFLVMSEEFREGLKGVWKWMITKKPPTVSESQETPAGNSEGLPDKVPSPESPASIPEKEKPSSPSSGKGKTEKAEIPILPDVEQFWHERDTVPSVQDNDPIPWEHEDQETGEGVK
# TEAD-YAP inh: TEAD-YAP interaction inhibition. AID 1259422. actives 1.4% (n = 640,000). HEK-TIYL cells, TEAD-Gal4/YAP UAS-luciferase luminescence. inhibition, % at 9.12 µM; in the data active = inhibition above about 32%;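 also: 0% = median of test compound wells and 100% = reference inhibitor wells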
# MITF primary: blocks human microphthalmia-associated transcription factor; inhibition, % at 2.6 µM; actives 0.91% (n = 650,000); AlphaScreen MITF homodimerization, bead proximity signal; O75030; in the data active = inhibition above about 50%;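 also: 0% = vehicle wells with protein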
# * hit, by the source's call.
SMILES,FBW7 act,GPR151 activ,TEAD-YAP inh,MITF primary
C=CCN1CCN(c2nc3c(c(=O)[nH]c(=O)n3C)n2Cc2ccccc2Cl)CC1,0.0,-1.1,-2.2,10.9
O=C(N/N=C/c1c(O)ccc2ccccc12)c1c[nH]c2ccccc12,-0.1,2.5,7.5,6.8
O=C(Oc1ccc(C2=CSC3=NCCN23)cc1)c1ccc(F)cc1,0.1,-0.3,5.5,2.6
Cc1cccc(NC(c2cccc(F)c2)c2ccc3cccnc3c2O)n1 (centres undefined),-0.2,-1.3,40.3*,5.1
NC(=O)CSc1nnc(-c2ccc3c(c2)OCO3)o1,-0.1,-2.3,44.6*,1.3
COc1ccc(C(=O)/C=C/Nc2cccc(C)c2)cc1,0.0,-3.8,-12.4,-6.4
COc1cccc(CNC(=O)NC(=O)C2CCNCC2)c1,0.0,0.4,3.1,13.0
CCN(CC)S(=O)(=O)c1ccc(-c2csc(=Nc3ccc(F)cc3)n2CCO)cc1,-0.2,1.2,45.8*,21.9
C/C(CC(=O)Nc1cccc2c1CCCC2)=N\NC(=O)c1cccc(O)c1,0.0,-1.0,13.9,5.1
Cc1oc(C(=O)N2c3ccccc3CC2C)cc1S(=O)(=O)N(C)C (centres undefined),0.3,-4.0,49.2*,-2.9
Cc1cc(C(=O)COc2ncnc3sccc23)c(C)n1Cc1cccs1,-0.2,-0.9,32.8*,-19.2
CCc1ccc(-c2cn3nc(C)c(C)nc3n2)cc1,0.3,-7.5,92.1*,-1.1
CC1=NN(c2ccc(C(=O)O)cc2)C(=O)/C1=C\c1ccc([N+](=O)[O-])o1,-0.1,-0.8,6.0,71.4*
Cc1cccc(NC(=O)CNC(=O)Cn2cnc3ccccc3c2=O)n1,0.3,1.0,0.0,16.4
O=C(CO)N/N=C/c1c(O)ccc2ccccc12,-0.6,-1.0,10.7,28.6
N#CCSc1ccc2nnc(-c3ccncc3)n2n1,-0.1,-0.8,39.7*,2.8
COc1ccc2[nH]c(CNC(=O)Cn3cc(NC(=O)c4ccccn4)cn3)cc2c1,-0.3,2.6,-2.1,-4.5
Cc1ccc(Nc2nc(-c3ccc(C)cc3)nc3ccccc23)cc1,0.1,-2.4,6.5,11.6
COc1ccc(C2Oc3c(OC)cccc3C3CC(c4ccc(C)o4)=NN32)cc1 (centres undefined),-0.1,0.8,39.8*,10.8
COC(=O)C1=CN(CC23CC4CC(CC(C4)C2)C3)C=C(C(=O)OC)C1c1ccsc1,1.9*,-1.4,-2.6,-7.7
O=C(Nc1ccncc1)c1ccc(COc2ccccc2Cl)cc1,1.5,-3.7,59.5*,16.1
COc1ccc(C2=NN(C(=O)c3cc(OC)c(OC)c(OC)c3)C(c3ccc(F)cc3)C2)cc1OC (centres undefined),-0.1,0.8,49.5*,-7.5
O=C(O)CCCN1C(=O)/C(=C\c2ccccn2)SC1=S,-0.2,1.6,87.4*,0.5
CC1=C(C(=O)OCCc2ccccc2)C(c2ccccc2[N+](=O)[O-])C2=C(CCCC2=O)N1 (centres undefined),-0.2,-0.5,47.9*,11.8
Cc1oc(-c2cccs2)nc1CSCC(=O)NCc1ccccc1Cl,-0.1,1.0,14.4,7.5
SMILES,FBW7 act,GPR151 activ,TEAD-YAP inh,MITF primary
COc1cc(NC(=O)C2CC(=O)c3ccccc3C2)ccc1-c1cn[nH]c1 (centres undefined),-0.1,0.7,48.4*,-4.3
O=C(COc1ccc(N2C(=O)c3ccccc3NC2c2ccccc2)cc1)Nc1ccccc1 (centres undefined),0.0,0.7,-14.2,2.6
O=C(NCCc1ccccc1Cl)c1cc(-c2ccccc2)nc2ccccc12,-0.1,2.1,3.8,1.9
C=CCn1c(=O)c2c(nc3n(-c4ccccc4C)c(C)c(C)n23)n(C)c1=O,-0.1,2.3,13.9,14.2
COC(=O)c1cc2cccc(OC)c2oc1=O,-0.3,-1.0,-4.3,-3.4
CCc1ccc(N2C(=O)C(Cl)=C(Nc3cccc(OC)c3)C2=O)cc1,-0.2,0.7,54.4*,12.8
CC(C)CSc1ccc(C(=O)O)cc1[N+](=O)[O-],0.2,1.4,23.4,5.0
CCOC(=O)c1[nH]c(C)c(C(=O)c2ccccc2)c1C,0.0,1.7,48.0*,6.9
COc1ccc(/C=C/C(=O)Nc2nc(-c3ccc(F)cc3)cs2)cc1OC,0.2,1.7,57.2*,0.9
OCCNc1ccnc(Nc2ccc(-n3ccnc3)cc2)n1,-0.1,-2.2,-22.8,11.5
CC(C)CCNC(=O)c1cc(=O)[nH]c2ccc(S(=O)(=O)N3CCCC(C)C3)cc12 (centres undefined),-0.1,0.8,0.8,5.6
CCOc1ccccc1N(C)S(=O)(=O)c1ccc2[nH]cc(C(=O)NCc3cccnc3)c(=O)c2c1,0.0,-0.1,63.5*,14.6
Cc1cc(OCC(O)CNC2CCCC2)ccc1C(C)C (centres undefined),0.1,-0.2,12.4,12.8
COc1ccc(-n2ncc3c(Nc4cc(C)ccc4C)ncnc32)cc1,0.0,-1.9,40.0*,-1.2
COc1ccccc1NC1=C(Cl)C(=O)N(c2ccc(C)cc2)C1=O,-0.1,1.7,-4.8,10.0
CC(C)c1cc([N+](=O)[O-])c2nc(N)sc2c1,-0.3,0.0,-87.6,-4.0
COc1ccc(C(=O)Nn2c(SCc3ccc([N+](=O)[O-])cc3)nc3ccccc3c2=O)cc1,0.0,3.1,48.9*,2.3
CNC(=O)c1ccccc1Nc1cc(Nc2ccc(C(=O)N3CC[C@H](O)C3)cc2OC)ncc1C(F)(F)F,0.1,0.8,33.1*,15.1
Cc1cc(-c2cccc3[nH]c(C(F)(F)F)nc23)nn1C(=O)c1cccnc1,-0.2,3.0,63.3*,-0.7
CCn1c(=O)cc(N2CCN(c3cccc(Cl)c3)CC2)[nH]c1=O,0.0,0.1,68.0*,-5.8
Oc1c(CN2CCCCC2)ccc2cccnc12,-0.3,-2.5,45.8*,104.9*
COc1cccc2c1OC1(CCN(C(=O)Cc3ccc(F)cc3)CC1)OC2,0.0,1.9,-0.2,4.4
COc1cccc(NC(=O)c2c(O)c3c(n(CC(C)C)c2=O)CCCC3)c1,-0.1,-1.3,-5.2,-2.2
Cc1ccc2nc(-c3ccccc3)cc(C(=O)Nc3ccccc3)c2c1,0.2,-1.3,-6.1,11.1
O=C(c1cc2ccccn2n1)N1CCc2ccccc21,-0.3,-5.3,65.8*,-7.3
SMILES,FBW7 act,GPR151 activ,TEAD-YAP inh,MITF primary
COc1ccc(C(=O)Nc2cccnc2)cc1OC,0.1,-0.9,-17.9,-2.1
Fc1ccc(Nc2nc3nonc3nc2Nc2ccccc2F)cc1,-0.3,2.9,82.6*,-2.4
O=C(NCC1CCCO1)C1CCC(Cn2c(SCC(=O)N3CCN(c4ccccc4)CC3)nc3ccccc3c2=O)CC1 (centres undefined),0.4,0.3,8.2,1.2
NC(=O)NC(=O)CSc1nc2sc3c(c2c(=O)n1-c1ccccc1)CCCC3,-0.1,-0.1,-12.2,-9.3
CCOC(=O)c1c(NC(=O)CC)sc2c1CCC/C2=N/OC(C)=O,0.0,-0.1,-3.4,1.3
O=C(COc1ccccc1Cl)Nc1nccs1,0.2,-10.8,91.1*,19.2
COc1cccc(-c2cnc(NCc3cccc(F)c3)n2C)c1,0.2,-0.2,45.5*,44.0
COc1ccccc1NC(=O)CSc1nc(-c2ccc(Cl)cc2)cn1-c1ccc(C)cc1,0.0,-2.0,-3.2,-12.1

# Screening results from PubChem.
